RPL19A-GFP yeast: modulators of TOR pathway RPL19A-GFP in S. cerevisiae; S. cerevisiae RPL19A-GFP strain, flow cytometry, 3 h; active compounds read low; percent response vs DMSO, % at 10 µM; AID 2025; hit rate 0.3% among 330,000;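 active = percent response vs DMSO below 50%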;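 note: median channel GFP fluorescence of the barcoded RPL19A-GFP strain; ratio of sample median GFP to plate DMSO average so 100% = DMSO; lower means less RPL19A-GFP as with rapamycin TOR inhibition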
AGP1 TOR yeast: yeast TOR pathway AGP1-GFP modulation. hit rate 0.02% among 320,000. S. cerevisiae AGP1-GFP multiplex flow cytometry, 3 h; GFP as percent of DMSO wells. GFP response vs DMSO, % at 10 µM;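 active = GFP response relative to DMSO above a set limit, near screen average plus 3 SD, cut at about 150% in these data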;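 note: median GFP channel fluorescence of the gated AGP1 strain per well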
MEP2 TOR yeast: yeast TOR pathway MEP2-GFP modulation. hit rate 0.51% among 330,000. S. cerevisiae MEP2-GFP strain, flow cytometry GFP, 3 h; 100% = DMSO control level. GFP response vs DMSO, % at 10 µM;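 active = GFP response versus DMSO above a set limit, roughly screen mean plus 3 SD, cut at about 180% in these data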;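 note: median GFP fluorescence of the barcode-gated MEP2-GFP cells per well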
LAP4 TOR yeast: alters LAP4-GFP fluorescence in TOR pathway yeast screen. S. cerevisiae LAP4-GFP multiplex, flow cytometry GFP, 3 h; median GFP as percent of DMSO wells. GFP response vs DMSO, % at 10 µM. hit rate 0.34% among 320,000. AID 2023;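 active = GFP response vs DMSO above a set limit, about the screen mean plus 3 SD, cut at about 150% in these data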
Efflux pump inh: inhibitors of Candida antifungal efflux pumps expressed in yeast. inhibition, % at 10 µM. S. cerevisiae Candida pump triplex, Nile Red efflux. hit rate 0.44% among 330,000;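 active = plate passing quality check with inhibition over a set limit, or well fluorescence over plate mean plus 4 SD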;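 note: Nile Red retained in pooled yeast measured as flow cytometry median fluorescence; 0% = buffer negative control and 100% = Enniatin B positive control; higher means more Nile Red kept so more efflux inhibition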
CIT2 TOR yeast: alters CIT2-GFP fluorescence in TOR pathway yeast screen; hit rate 0.065% among 320,000; GFP response vs DMSO, % at 10 µM; AID 2029; S. cerevisiae CIT2-GFP strain, flow cytometry, 3 h; 100 means same as DMSO wells;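 active = GFP response relative to DMSO above a set limit, near the screen mean plus 3 SD, cut at about 150% in these data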;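 note: ratio of well median GFP fluorescence to mean of DMSO wells on the plate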
LAP4 cherry2: reconfirmed LAP4-GFP TOR pathway modulator in yeast; shares compounds with LAP4 TOR yeast; S. cerevisiae LAP4-GFP strain, flow cytometry GFP, 3 h; GFP response vs DMSO, % at 10 µM; hit rate 20% among 590; AID 2621;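 active = GFP signal as percent of the solvent control above about 150%, meaning raised reporter expression, limit read from the data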;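 note: ratio of well median GFP fluorescence to plate DMSO mean so 100% = DMSO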
MEP2 cherry2: second confirmation of modulators of TOR reporter MEP2-GFP in yeast; shares compounds with LAP4 TOR yeast; S. cerevisiae MEP2-GFP strain, flow cytometry GFP, 3 h; GFP response vs DMSO, % at 10 µM; hit rate 10% among 590; AID 2622;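 active = GFP signal above 150% of the solvent control wells, that is a rise of more than half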;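 note: median channel GFP fluorescence of all gated yeast cells per well; ratio of median GFP to plate DMSO average so 100% = DMSO level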
RPL19A GFP CP2: yeast RPL19A-GFP TOR reporter modulation, second cherry pick. hit rate 3% among 590. shares compounds with LAP4 TOR yeast. S. cerevisiae RPL19A-GFP strain, flow cytometry GFP, 3 h; active compounds read low; 100% means same as DMSO wells. GFP response vs DMSO, % at 10 µM;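 active = under 65% GFP response relative to DMSO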;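 note: median GFP channel fluorescence per well over the all cells gate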
CIT2-GFP pick2: yeast CIT2-GFP TOR reporter modulation, second cherry pick. S. cerevisiae CIT2-GFP strain, flow cytometry GFP, 3 h; DMSO control wells read 100%. GFP response vs DMSO, % at 10 µM. hit rate 8% among 590. shares compounds with LAP4 TOR yeast;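 active = GFP response vs DMSO above about 150%, limit read from the data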;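 note: median green fluorescence per well over all gated yeast cells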
AGP1 GFP CP2: second confirmation of modulators of TOR reporter AGP1-GFP in yeast; shares compounds with LAP4 TOR yeast; S. cerevisiae AGP1-GFP strain, flow cytometry GFP, 3 h; percent response vs DMSO, % at 10 µM; 590 tested, under 10 active; AID 2643;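 active = over 150 percent of DMSO response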;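 note: median GFP channel fluorescence over all cells without mother daughter split; sample median GFP divided by mean DMSO control so 100% equals DMSO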
Yeast autofluor: counter-screen for compound autofluorescence in yeast s288c cells. AID 2757. shares compounds with LAP4 TOR yeast. S. cerevisiae s288c, 520 nm autofluorescence, flow cytometry, 3 h; active compounds read high; zero means same as solvent-only cells. fluorescence change (kMESF span) at 33 µM. 610 tested, under 10 active;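 active = fluorescence span over the dose series, or activity score, above about 33, limit read from the data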
* = called active by the depositor. In the library only some 1.3% were active in any assay of this set; here they are far more common.

O=C(O)CSc1cccc[n+]1[O-] was read as RPL19A-GFP yeast 96.1, AGP1 TOR yeast 99.0, MEP2 TOR yeast 99.2, LAP4 TOR yeast 93.4, Efflux pump inh -0.1 and CIT2 TOR yeast 95.2.
CCC1(c2ccccc2)ON(c2c(Br)cccc2Br)C1=O (stereo not given) was read as RPL19A-GFP yeast 80.0, AGP1 TOR yeast 60.2, MEP2 TOR yeast 85.5, LAP4 TOR yeast 130.7, Efflux pump inh -0.1, CIT2 TOR yeast 81.6, LAP4 cherry2 124.0, MEP2 cherry2 118.1, RPL19A GFP CP2 99.8, CIT2-GFP pick2 113.1, AGP1 GFP CP2 94.3 and Yeast autofluor 0.5.
Cc1ccccc1C(=O)Nc1cc(-c2cc(C(C)(C)C)oc2C)nn1C was read as RPL19A-GFP yeast 106.2, AGP1 TOR yeast 110.8, MEP2 TOR yeast 116.2, LAP4 TOR yeast 112.3, Efflux pump inh -0.1 and CIT2 TOR yeast 108.2.
For CCOC(=O)CS(=O)(=O)c1nc(-c2ccc(F)cc2)cc(C(F)(F)F)n1 the results were RPL19A-GFP yeast 93.7, AGP1 TOR yeast 88.4, MEP2 TOR yeast 104.3, LAP4 TOR yeast 172.4*, Efflux pump inh -0.1, CIT2 TOR yeast 80.8 and Yeast autofluor 0.51.
For O=Cc1ccccc1-c1cn(CCCOCc2ccccc2)nn1 the results were RPL19A-GFP yeast 88.6, AGP1 TOR yeast 82.7, MEP2 TOR yeast 89.3, LAP4 TOR yeast 124.6, Efflux pump inh 0.1 and CIT2 TOR yeast 88.5.
COc1cccc2c(=O)c(C(=O)NCc3cccs3)c[nH]c12 was read as RPL19A-GFP yeast 93.0, AGP1 TOR yeast 96.6, MEP2 TOR yeast 98.0, LAP4 TOR yeast 101.2, Efflux pump inh 0.3, CIT2 TOR yeast 88.3, LAP4 cherry2 101.0, MEP2 cherry2 103.2, RPL19A GFP CP2 99.8, CIT2-GFP pick2 98.4, AGP1 GFP CP2 103.3 and Yeast autofluor 0.5.
`O=c1c2c3nc4ccccc4nc3n(CC3CCCO3)c2ncn1CCc1ccccc1` (stereo not given) gave RPL19A-GFP yeast 107.2, AGP1 TOR yeast 102.8, MEP2 TOR yeast 111.7, LAP4 TOR yeast 93.3, Efflux pump inh 0.1 and CIT2 TOR yeast 105.3.
`Cc1oc2c(c1C(=O)O)C(=O)c1ccccc1C2=O` gave RPL19A-GFP yeast 110.7, AGP1 TOR yeast 97.2, MEP2 TOR yeast 88.3, LAP4 TOR yeast 156.3*, Efflux pump inh 0.0, CIT2 TOR yeast 73.9, LAP4 cherry2 133.3, MEP2 cherry2 132.8, RPL19A GFP CP2 109.8, CIT2-GFP pick2 116.8 and AGP1 GFP CP2 118.8.
Screening Cc1ccc2c(c1)N(CCCC(=O)Nc1cccc(C(F)(F)F)c1)C(=O)CO2 returned RPL19A-GFP yeast 60.2, AGP1 TOR yeast 14.8, MEP2 TOR yeast 111.2, LAP4 TOR yeast 86.4, Efflux pump inh -0.1, CIT2 TOR yeast 97.7, LAP4 cherry2 102.2, MEP2 cherry2 110.0, RPL19A GFP CP2 98.7, CIT2-GFP pick2 100.1 and AGP1 GFP CP2 97.8.
For COc1cc(C(CC(=O)Nc2cccc(C)n2)N2Cc3ccccc3C2=O)cc(OC)c1OC (stereo not given) the results were RPL19A-GFP yeast 94.9, AGP1 TOR yeast 95.5, MEP2 TOR yeast 96.1, LAP4 TOR yeast 86.3, Efflux pump inh 0.2 and CIT2 TOR yeast 101.3.
For O=C1NC[C@@H](Cc2cccc3ccccc23)N(CC2(c3ccccc3)CC2)C1=O the results were RPL19A-GFP yeast 98.0, AGP1 TOR yeast 96.5, MEP2 TOR yeast 95.7, LAP4 TOR yeast 97.8, Efflux pump inh 0.1 and CIT2 TOR yeast 96.6.
For CSCCC(NC(=O)c1cccc([N+](=O)[O-])c1)C(=O)OCC(=O)N1CCCC1=O (stereo not given) the results were RPL19A-GFP yeast 89.2, AGP1 TOR yeast 93.0, MEP2 TOR yeast 92.4, LAP4 TOR yeast 88.0, Efflux pump inh -0.1 and CIT2 TOR yeast 97.5.
CC1CC1C(=O)OCc1cc(=O)n2cc(Br)ccc2n1 (stereo not given) was read as RPL19A-GFP yeast 88.7, AGP1 TOR yeast 80.1, MEP2 TOR yeast 84.2, LAP4 TOR yeast 98.8, Efflux pump inh 0.0 and CIT2 TOR yeast 88.0.
CC1(C)Cc2cccc(OCC(=O)Nc3ccccc3C(F)(F)F)c2O1 was read as RPL19A-GFP yeast 104.2, AGP1 TOR yeast 103.7, MEP2 TOR yeast 128.9, LAP4 TOR yeast 113.0, Efflux pump inh 1.9 and CIT2 TOR yeast 103.5.
`O=C(c1ccc(F)cc1)c1cc2ccc(O)cc2oc1=O` gave RPL19A-GFP yeast 91.8, AGP1 TOR yeast 93.1, MEP2 TOR yeast 88.2, LAP4 TOR yeast 91.8, Efflux pump inh 0.1 and CIT2 TOR yeast 94.2.
For COc1cccc(CNC2CCCc3ccccc32)c1OC (stereo not given) the results were RPL19A-GFP yeast 98.3, AGP1 TOR yeast 103.1, MEP2 TOR yeast 96.1, LAP4 TOR yeast 101.3, Efflux pump inh -0.1 and CIT2 TOR yeast 107.1.
For Cc1ccc(C(=O)NCC(=O)Nc2ccc(S(=O)(=O)Nc3cc(C)nc(C)n3)cc2)cc1 the results were RPL19A-GFP yeast 84.8, AGP1 TOR yeast 100.7, MEP2 TOR yeast 104.3, LAP4 TOR yeast 153.3*, Efflux pump inh -0.2, CIT2 TOR yeast 96.2, LAP4 cherry2 100.0, MEP2 cherry2 98.2, RPL19A GFP CP2 100.7, CIT2-GFP pick2 102.9 and AGP1 GFP CP2 98.1.
Clc1ccc(-c2nnc(-c3ccccc3)c(N3CCSCC3)n2)cc1 was read as RPL19A-GFP yeast 98.5, AGP1 TOR yeast 95.1, MEP2 TOR yeast 96.0, LAP4 TOR yeast 96.0, Efflux pump inh 0.0 and CIT2 TOR yeast 107.5.
